Assay outcomes from PubChem BioAssay.
POLB inh: qHTS Assay for Inhibitors of DNA Polymerase Beta | P06746 | Pol beta primer extension/strand displacement, fluorescence kinetic | Potency, µM (top dose mostly 114 µM), inactives show at the top dose activity change, negative = inhibition, hits mostly inhibitors | 340,000 tested, 1.3% active | AID 485314, 2010; further: on the % scale 0 is the no-effect control and ±100 the full control effect
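Values derive from four-parameter Hill fits of normalized kinetic data: reads at 0 and 10 min following addition of 50 nM substrate to 10 nM Pol beta preincubated 15 min with compound.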
Pol eta inh: qHTS for Inhibitors of Polymerase Eta. 390,000 tested, 1.2% active. recombinant Pol eta, fluorescent DNA replication assay. Potency, µM (top dose mostly 114 µM), for inactives: top-dose activity change, negative = inhibition, usual class: inhibitors. DNA polymerase eta (Homo sapiens), Q9Y253; further: on the % scale 0 is the no-effect control and ±100 the full control effect
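Pol eta at 10 nM preincubated with compounds 15 min at room temperature; reaction started with fluorescent substrate (50 nM final) and read kinetically at 0 and 10 min.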
WRN inhibitor: qHTS for Inhibitors of WRN Helicase; WRN helicase unwinding, fluorescent forked duplex, kinetic; AID 651768, 2012; Potency, µM (series often up to 114 µM), without a hit: top-dose activity change, negative = inhibition, actives largely listed as inhibitors; 360,000 tested, 0.46% active; further: on the % scale 0 is the no-effect control and ±100 the full control effect; nearly all actives have a fitted effect of over 55% in size
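Kinetic fluorescence helicase assay: unwinding of a quenched forked DNA duplex (100 nM final) with 2 mM ATP final raises red fluorescence (525/598 nm). Compounds sat 15 min at room temperature with 20 nM WRN beforehand.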
Pol kappa inh: qHTS for Inhibitors of Polymerase Kappa. purified Pol kappa, fluorescent DNA synthesis assay, 10 min. AID 588579, 2011. Potency, µM (highest dose often 107 µM), for the others: at the highest dose activity, negative = inhibition, usual class: inhibitors. 400,000 tested, 0.53% active. DNA polymerase kappa (Homo sapiens), Q9UBT6; further: on the % scale 0 is the no-effect control and ±100 the full control effect
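10 nM Pol kappa preincubated 15 min at room temperature with compounds, then reaction started with substrate at 50 nM final. Fluorescence read kinetically at 0 and 10 min; buffer-only wells served as negative control.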
Pol iota inh: qHTS for Inhibitors of Polymerase Iota; DNA polymerase iota (Homo sapiens), Q9UNA4; AID 588590, 2011; Potency, µM (titrated, usually from 115 µM), without a hit: at the highest dose activity, negative = inhibition, most hits filed as inhibitors; 390,000 tested, 1% active; Pol iota fluorescent replication assay, 10 min
Target sequence (Q9UNA4 whole entry, looked up): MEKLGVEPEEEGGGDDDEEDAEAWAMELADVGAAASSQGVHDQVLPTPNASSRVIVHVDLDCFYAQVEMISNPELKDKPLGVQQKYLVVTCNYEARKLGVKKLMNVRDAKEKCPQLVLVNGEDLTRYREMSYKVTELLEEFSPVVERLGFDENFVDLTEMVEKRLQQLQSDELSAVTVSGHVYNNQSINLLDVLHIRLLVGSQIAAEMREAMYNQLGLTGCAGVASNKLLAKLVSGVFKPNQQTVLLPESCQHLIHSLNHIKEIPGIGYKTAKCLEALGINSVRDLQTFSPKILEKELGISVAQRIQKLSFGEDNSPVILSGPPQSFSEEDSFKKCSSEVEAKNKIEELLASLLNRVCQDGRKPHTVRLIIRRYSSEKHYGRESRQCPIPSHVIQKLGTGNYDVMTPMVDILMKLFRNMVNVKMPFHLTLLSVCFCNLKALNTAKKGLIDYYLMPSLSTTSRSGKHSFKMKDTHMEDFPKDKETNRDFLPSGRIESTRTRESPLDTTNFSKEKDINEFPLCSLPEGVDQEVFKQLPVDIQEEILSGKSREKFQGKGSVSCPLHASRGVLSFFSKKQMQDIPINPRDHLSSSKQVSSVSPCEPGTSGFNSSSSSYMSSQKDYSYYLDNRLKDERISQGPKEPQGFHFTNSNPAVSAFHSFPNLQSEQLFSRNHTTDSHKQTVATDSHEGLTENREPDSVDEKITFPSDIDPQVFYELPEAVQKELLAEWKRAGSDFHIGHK
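Pol iota at 10 nM preincubated 15 min with compounds at room temperature; reaction started with fluorescent substrate, 50 nM final. Fluorescence read kinetically at 0 and 10 min; buffer-only wells as negative control.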
* marks the source's active call; other numbers are inactive results; u = inconclusive; x = no result given; [ ] = remark or other dose. Only some compounds are listed: those with a hit (about 2.3% of all), similar ones and a draw of the others. The call rests on the fitted dose curve; in most records, active means well fitted curve in the direction sought with a large enough effect; inconclusive means small, poorly fitted or top-dose-only effect, or another doubt; inactive means no such curve, though single readings can be large; an effect the other way counts as inactive or inconclusive. Potency means the concentration at half of the fitted maximal effect.

SMILES	POLB inh	Pol eta inh	WRN inhibitor	Pol kappa inh	Pol iota inh
CN(C)c1ccc(/C=C/C=C/c2sc3ccccc3[n+]2C)cc1	u	-31.1%	u	-28.5%	u
OCC(Br)(Br)Br	x	x	x	21.1%[60.1 µM]	x
CC(=O)NCC(N)C(=O)c1ccc(Cl)c(Cl)c1 (stereo unspecified)	x	x	x	11.7%	-1.1%
O=C(O)c1cc[c]([Hg][Cl])cc1	14.1µM*	-11.5%	-1.8%	-4.2%[60.1 µM]	1.78µM*
Cc1cccc(N2C(=O)CSC23C(=O)N(CC(=O)Nc2cccc(Cl)c2)c2ccccc23)c1 (stereo unspecified)	-19.9%	-6.2%	x	-9.3%	u
O=S(=O)(O)c1cc(N=C=S)ccc1/C=C/c1ccc(N=C=S)cc1S(=O)(=O)O	x	x	x	35.5µM*	x
N[C@@H](CCl)C(=O)O	15.3%[57.1 µM]	1.1%[57.1 µM]	-2.4%	-10.6%[60.1 µM]	-4.3%[58.9 µM]
CCOC(=O)Nc1ccc(NCc2ccc(F)cc2)nc1N	0.8%[57.1 µM]	28.2µM*	-0.9%[11.6 µM]	-9.3%[60.1 µM]	3.98µM*
COc1ccc(C=C(C(=O)O)c2ccc(OC)cc2)cc1	x	-20.6%	-12.2%	-12.7%	75.2%
O=C1NC(=O)[C@]2(Cc3ccccc3N3CCN(c4ccccc4)CC32)C(=O)N1c1ccccc1 (stereo partly specified)	-4.8%	44.7µM*	-35.3%[57.1 µM]	u	u
Oc1cc2c(cc1O)[C@H]1c3ccccc3CN[C@H]1CC2	x	x	x	2.6%[19.4 µM]	x
NC(Cc1cc(O)c(O)cc1O)C(=O)O (stereo unspecified)	0.112µM*	0.282µM*	x	0.67µM*	0.398µM*
COc1cc(OC)c(OC)cc1/C=C1\C(=O)NC(=O)N(Cc2ccccc2)C1=O	10.7%	-11.2%	79.4µM*	-10.0%	u
C[S@@](=O)CCCCN=C=S	x	x	x	13.7%[60.1 µM]	x
NC(Cc1ccc(Oc2cc(I)c(O)c(I)c2)c(I)c1)C(=O)O (stereo unspecified)	x	x	x	7.08µM*	x
O=C(c1ccc2nc(-c3ccco3)c(-c3ccco3)nc2c1)N1CCC2(CC1)OCCO2	20µM*	15.8µM*	u	u	u
C/C1=C\[C@@H](C)C/C=C/[C@H]2[C@@H]3O[C@]3(C)[C@@H](C)[C@H]3[C@H](Cc4c[nH]c5ccccc45)NC(=O)[C@]32C(=O)/C=C/C(=O)[C@@H]1O	22.4µM*	u	-3.7%	u	u
CC[n+]1c(/C=C/N(C)c2ccccc2)sc2ccc(Cl)cc21	50.1µM*	-7.5%	50.1µM*	-11.1%	u
CC(C)C[C@H](NC(=O)[C@H](Cc1ccccc1)NC(=O)CNC(=O)[C@H](C)NC(=O)[C@@H](N)Cc1ccc(O)cc1)C(=O)O	x	x	x	7.3%[19.4 µM]	x
COc1ccc(CNC(=O)C2CCN(c3nc(OC)nc(OC)n3)CC2)cc1	38.0%	-3.8%	-16.6%	-1.1%	89.1µM*
c1cc[n+]2c(c1)-c1cccc[n+]1CC2	x	x	x	-2.6%[60.1 µM]	x
CC1(C)C(=O)CC[C@]2(C)C3C(=O)C=C4[C@H]5C[C@@](C)(C(=O)O)CC[C@]5(C)CC[C@]4(C)[C@]3(C)CC[C@@H]12 (stereo partly specified)	44.7µM*	-14.7%	18.4%	4.6%	18.5%
COc1ccc(/C=C2/C(=O)NC(=O)N(c3ccccc3)C2=O)cc1CN1C(=O)c2ccccc2C1=O	11.0%	-4.3%	-7.9%	-1.8%	-1.6%
O=C(Oc1ccc([N+](=O)[O-])cc1)N1CCN(/[N+]([O-])=N/Oc2ccc([N+](=O)[O-])cc2[N+](=O)[O-])CC1	x	x	x	-15.5%	u
N#C/C(=C\c1ccc(O)c(O)c1)C(N)=S	x	x	x	0.126µM*	x
SMILES	POLB inh	Pol eta inh	WRN inhibitor	Pol kappa inh	Pol iota inh
N.N.N.N.N.N.N.N.N.N.N.N.N.N.O.O.[Ru+4].[Ru+5].[Ru+5]	x	x	x	26.7µM*	x
NC(=O)[C@H](Cc1ccccc1)NC(=O)[C@H](Cc1c[nH]c2ccccc12)NC(=O)[C@@H]1CCCN1C(=O)[C@@H](N)Cc1ccc(O)cc1	x	x	x	15.7%[60.1 µM]	x
CCCCNC(=O)c1cc(-c2cccnc2)nc2ccc(S(=O)(=O)NCCCC)cc12	u	-22.9%	x	-5.8%[60.1 µM]	-15.7%
COc1ccc(C(=O)O)cc1OC	x	0.3%	0.0%	1.2%	1.9%
Cc1c(C(=O)Nc2ccccc2Cl)oc2ccc(S(=O)(=O)N3CCCCC3)cc12	2.2%	-10.9%	x	-4.0%[60.1 µM]	u
COc1ccc(/C=C2/C(=O)NC(=S)N(C3CC3)C2=O)cc1CN1C(=O)c2ccccc2C1=O	-28.4%	u	14.1µM*	-2.8%	u
COc1ccc(CNC(=O)c2ccc(C(C)C)cc2)cc1	-5.2%	-7.9%	-8.6%	-10.3%	41.7%
O=c1c(-c2ccccc2)c(O)c2ccccc2n1-c1ccccc1	15.5%	-16.0%	-0.4%	3.6%	124.0%
NC(N)=N/N=C/c1cn(-c2ccccc2)nc1-c1cccs1	28.2µM*	-12.0%	39.3%	-14.8%	-7.7%
O=c1c2ccccc2nc(-c2cccs2)n1-c1ccccc1	u	-9.9%	6.7%	-2.2%	-4.0%
C[C@]12CC[C@@H](O)CC1CCC1C2CC[C@]2(C)C(=O)CC[C@@H]12 (stereo partly specified)	-13.6%[57.1 µM]	-3.2%[57.1 µM]	x	x	u
CCN(CC)c1ccc(/C=C2\C(=O)NC(=S)N(C)C2=O)o1	-7.7%	-19.3%	-18.3%	-2.6%	51.9%
Cc1[nH]n(-c2ccccc2)c(=O)c1C(c1cccc([N+](=O)[O-])c1O)c1c(C)[nH]n(-c2ccccc2)c1=O	0.0%	-21.1%	u	-12.2%	0.282µM*
CC[C@H](C)[C@H](NC(=O)[C@H](CCCN=C(N)N)NC(=O)[C@H](CCCN=C(N)N)NC(=O)[C@H](CC(C)C)NC(=O)[C@H](Cc1ccccc1)NC(=O)CNC(=O)CNC(=O)[C@@H](N)Cc1ccc(O)cc1)C(=O)O	x	x	x	5.5%[19.4 µM]	x
CCOc1cccc(OCC)c2c(C)[n+](CC3CCCO3)c(C)c1-2 (stereo unspecified)	22.4µM*	44.7µM*	-35.5%	25.1µM*	u
O=Cc1ccc(O)c(O)c1	10.7%	-5.3%	0.3%	-9.2%	u
COc1ccc(CN2C(=O)NC(=O)/C(=C\c3cc(OC)c(OC)c(OC)c3)C2=O)cc1	-11.8%	-9.7%	50.1µM*	-1.8%	u
O=C1NC(=O)[C@]2(Cc3ccccc3N3CCN(c4ccccc4)CC32)C(=O)N1Cc1ccccc1 (stereo partly specified)	-17.1%	20µM*	-29.7%	-11.7%	u
CN1C(=O)/C(=C\N2CCc3ccccc32)C(=O)NC1=S	1.9%	-5.6%	50.1µM*	-27.2%	u
COc1ccc(C(=O)N2CCC3(CC2)OCCO3)cc1	u	1.7%	-3.2%	-12.0%	14.2%
